A selection: hits, their analogues and other compounds. The true share with any hit is near 2.3%.
CHO-K1 Ca PAM: M1 PAM counterscreen hit in parental CHO-K1 cells | ATP EC20, Fluo-8 calcium fluorescence; 0% at ATP EC20, 100% at ATP max | 0.02% of 360,000 active | activation, % at 3 µM | AID 602247;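 active = activation above the run cutoff, the mean activation of all test compounds plus 3 SD, cut at about 40% in these data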;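 note: peak over basal fluorescence ratio in a 140 s read after ATP addition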
M1 antag: human CHRM1 antagonism; P11229; CHO-K1 hM1, Fluo-8 calcium fluorescence, ACh EC80 antagonist; inhibition, % at 3 µM; 1.3% of 360,000 active; AID 588852;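 active = percent inhibition above its own plate's cutoff, namely the mean of that plate's compound wells plus 3 SD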;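 note: peak over basal fluorescence ratio during 140 s after agonist addition; 0% = ACh EC80 plus DMSO and 100% = DMSO alone without agonist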
Target sequence (P11229 whole entry, looked up): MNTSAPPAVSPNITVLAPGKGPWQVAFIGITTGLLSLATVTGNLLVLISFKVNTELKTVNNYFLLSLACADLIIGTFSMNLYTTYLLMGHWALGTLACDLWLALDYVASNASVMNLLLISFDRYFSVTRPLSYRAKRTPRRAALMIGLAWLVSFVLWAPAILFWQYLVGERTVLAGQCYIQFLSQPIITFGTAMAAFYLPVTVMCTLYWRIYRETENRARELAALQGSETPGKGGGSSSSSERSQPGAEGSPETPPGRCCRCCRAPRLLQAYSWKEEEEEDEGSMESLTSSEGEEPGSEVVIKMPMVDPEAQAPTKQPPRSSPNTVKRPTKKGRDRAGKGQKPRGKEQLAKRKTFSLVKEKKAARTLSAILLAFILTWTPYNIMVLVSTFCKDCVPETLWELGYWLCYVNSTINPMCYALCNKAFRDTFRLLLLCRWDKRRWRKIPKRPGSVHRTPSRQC
M1 ag: agonists of human M1 muscarinic receptor. CHO-K1 hM1, Fluo-8 calcium fluorescence, agonist mode; 0% DMSO, 100% acetylcholine EC100. P11229. activation, % at 3 µM. 0.33% of 360,000 active. AID 588814;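 active = activation above the run's mean compound activation plus 3 SD, cut at about 16% in these data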;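 note: peak over basal fluorescence ratio within a 140 s kinetic read after compound addition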
CHO-K1 Ca antag: counter-screen for M1 antagonists: effect in parental CHO-K1 cells; ATP-induced calcium, Fluo-8 fluorescence; inhibition, % at 3 µM; 0.6% of 360,000 active; AID 602250;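 active = inhibition above a per-plate cutoff, the plate's mean sample inhibition plus 3 SD, cut at about 24% in these data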;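 note: 0% = DMSO plus EC80 ATP and 100% = DMSO alone without ATP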
M1 ag parental: M1 agonist counterscreen hit in parental CHO-K1 cells | activation, % at 3 µM | AID 602248 | 0.48% of 360,000 active | Fluo-8 calcium fluorescence; scaled to maximal ATP response, vehicle zero; in the data active = activation above about 15%;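 note: untransfected CHO-K1 host cells lacking M1 receptor as counterscreen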
CHRM1 PAM: positive allosteric modulators of human M1 muscarinic receptor; activation, % at 3 µM; P11229; CHO-K1 hM1, Fluo-8 calcium fluorescence, ACh EC20; 0% = ACh EC20, 100% = maximal ACh; 0.088% of 360,000 active; in the data active = activation above about 19%, passing the limit was not always enough
* hit, by the source's call.

SMILES	CHO-K1 Ca PAM	M1 antag	M1 ag	CHO-K1 Ca antag	M1 ag parental	CHRM1 PAM
CCc1ccccc1OCCCCN1CCCCC1	1	36*	-9	-1	0	-22
Cc1ccc(C(=O)N2CCc3cc4c(cc3C2C)OCCCO4)cc1 (stereo not drawn)	17	13	-4	-16	5	-12
COc1ccc(C(=O)C2CCCN(Cc3ccc4nonc4c3)C2)cc1F (stereo not drawn)	13	14	-5	-13	2	-11
Cc1c(CC(=O)N[C@@H](C)C(=O)O)c(=O)oc2c(C)c3occ(-c4ccccc4)c3cc12	15	-26	-1	-9	0	31*
COc1ccc(C(=O)N2CCN(S(=O)(=O)c3ccc(F)cc3)CC2)cc1OC	7	-6	-8	9	20*	12
O=C(COc1cccnc1[N+](=O)[O-])Nc1ccc2c(c1)CCC2	-22	36*	-4	1	1	-20
COc1ccc(Nc2nc(N3CCOCC3)nc(N3CCOCC3)n2)cc1Cl	-18	-17	-4	-5	0	6
CSc1ccc(C(=O)N2CCc3ccc(NC(=O)c4ccccn4)cc3C2)cc1	-21	9	-4	7	6	-7
Cc1ccc2c(c1)CCCN2CC(=O)Nc1cccc(S(=O)(=O)N2CCCC2)c1	-16	32*	-8	-3	1	-17
COc1ccc(C(=O)NCCCNC(=O)c2cnccn2)cc1	-13	-9	-2	0	0	13
CC(C)CC(=O)OC1C(N2CCOCC2)c2c(ccc(/C=C/C(=O)N3CCOCC3)c2O)OC1(C)C (stereo not drawn)	14	1	-5	4	15*	6
N#C/C(=C\c1ccc(N2CCCCC2)o1)C(=O)Nc1cccc(Br)c1	-14	66*	68*	58*	54*	-23
Cc1ccc(C2=CC(=O)CC(C)(C)C2)cc1	16	-14	-8	-22	0	14
CCN=C1SC(C(=O)Nc2cccc(Cl)c2)CC(=O)N1CC (stereo not drawn)	7	38*	0	5	7	-9
COc1cccc(Nc2nc3cc(C)ccc3cc2C)c1	-14	-6	-7	26*	0	-1
O=C(CCCCN1CCCCC1)c1ccc2c(c1)Cc1ccccc1-2	9	19	-3	2	13	-9
COc1cc2c(cc1OC)C(=O)N1[C@H]3c4ccccc4OC[C@@H]3[C@H](c3ccccc3)[C@]1(C)C(=O)N2	14	0	-4	-11	2	4
COc1ccc2c(c1)c(C(C)=O)c(C)n2-c1ccccc1OC	7	1	-2	0	1	1
CCOC(=O)C1CCCN(C(=S)Nc2cc(C)cc(C)c2)C1 (stereo not drawn)	-4	68*	63*	11	0	-14
CCOC(=O)C1CCCN(CC(=O)Nc2cccc(C(C)=O)c2)C1 (stereo not drawn)	19	-3	-3	-10	1	8
O=C(COC(=O)c1cc(-c2cccc(Br)c2)nc2ccccc12)NCC1CCCO1 (stereo not drawn)	-14	4	3	28*	0	8
COc1ccccc1CN1C2CCCC1CC(NC(=O)/C=C/c1ccccc1)C2 (stereo not drawn)	20	62*	-13	-15	1	-32
C=C1SC(Nc2c(C)cc(C)cc2C)=NC12CCCCC2	-8	68*	-7	-4	1	-25
CC(=O)c1ccc(NC(=O)CSc2nc(=O)n3cccc(C)c3n2)cc1	18	-9	-2	44*	0	6
CNCCCCOc1ccccc1-c1ccccc1	14	37*	-8	-5	4	-23
COc1cccc(N=Nc2ccc(O)c3ncccc23)c1	-6	40*	24*	35*	41*	-28
COc1cc(NC(=O)COc2ccc([N+](=O)[O-])cc2)ccc1NC(=O)c1ccco1	28	-12	-3	-10	1	8

Source: PubChem (The Scripps Research Institute Molecular Screening Center)
